KCNQ2 inh: rat KCNQ2 potassium channel inhibitors, primary screen, cell-based, CHO-K1, FluxOR thallium flux, B-score; Potassium voltage-gated channel subfamily KQT member 2 (Rattus norvegicus), O88943; 20 min; hits give low values; B-score at 10 µM; hit rate 1.1% among 310,000;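 active = fluorescence ratio B-score at most minus 3 library SDs, with starting brightness B-score within 2 library SDs, cut at about -5.5 in these data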
Target sequence (O88943 whole entry, looked up): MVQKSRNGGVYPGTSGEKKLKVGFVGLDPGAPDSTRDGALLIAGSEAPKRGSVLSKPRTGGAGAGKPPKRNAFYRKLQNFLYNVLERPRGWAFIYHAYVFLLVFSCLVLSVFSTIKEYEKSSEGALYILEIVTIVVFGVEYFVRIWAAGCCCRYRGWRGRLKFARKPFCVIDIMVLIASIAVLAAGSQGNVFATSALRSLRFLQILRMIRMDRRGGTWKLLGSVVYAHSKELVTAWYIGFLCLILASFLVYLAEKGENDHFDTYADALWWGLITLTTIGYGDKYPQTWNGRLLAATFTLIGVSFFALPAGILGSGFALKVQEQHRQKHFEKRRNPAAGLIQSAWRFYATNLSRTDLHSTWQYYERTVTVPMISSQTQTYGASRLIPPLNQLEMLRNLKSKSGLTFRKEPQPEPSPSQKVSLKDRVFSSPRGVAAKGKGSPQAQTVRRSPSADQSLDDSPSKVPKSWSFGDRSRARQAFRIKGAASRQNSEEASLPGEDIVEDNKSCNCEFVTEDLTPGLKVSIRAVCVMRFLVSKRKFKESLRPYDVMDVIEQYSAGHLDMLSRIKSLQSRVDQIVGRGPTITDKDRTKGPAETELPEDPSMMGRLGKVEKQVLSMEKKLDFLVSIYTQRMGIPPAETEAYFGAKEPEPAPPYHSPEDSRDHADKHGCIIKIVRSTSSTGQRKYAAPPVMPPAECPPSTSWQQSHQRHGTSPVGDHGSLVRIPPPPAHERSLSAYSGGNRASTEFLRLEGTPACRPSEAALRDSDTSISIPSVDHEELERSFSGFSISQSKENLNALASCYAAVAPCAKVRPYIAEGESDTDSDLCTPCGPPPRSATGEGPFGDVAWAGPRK
KCNQ2 enhance: potentiators of rat KCNQ2 potassium channel. hit rate 0.54% among 310,000. CHO-K1 KCNQ2, FluxOR thallium flux fluorescence; hits give high values. B-score at 10 µM;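 active = fluorescence ratio B-score at least 3 SD of library B-scores, with initial fluorescence B-score within 3 of them, cut at about 5.3 in these data; same plate scores as AID 2156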;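 also: B-score of peak minus minimum over baseline fluorescence ratio after K+ and Tl+ stimulus; positive B-score means potentiation of KCNQ2 with more thallium influx and brighter signal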
Of the large screens only hits and unclear results are named; the others gave an inactive call. This is a sample that favours compounds with a hit; in the whole collection about 1.6% have one here.

O=C(C1CCCN(Cc2cc(Br)ccc2O)C1)N1CCCCC1 (configuration not stated)	none (no result: KCNQ2 enhance)
O=C(C1=C[C@H](c2ccccc2)C[C@H](OCc2ccc(CO)cc2)O1)N1CCN(Cc2ccccc2)CC1	none (no result: KCNQ2 enhance)
COCCOC(=O)c1c(C)oc2ccc(O)c(CN3CCC(C)CC3)c12	none
O=C(c1ccccc1)c1sc(N2CCCCCC2)nc1-c1ccccc1	KCNQ2 inh -6.2
CCN(Cc1ccccc1)C(c1ccccn1)c1nnnn1C1CCCCC1 (configuration not stated)	none (no result: KCNQ2 enhance)
Nc1c(C(=O)c2ccccc2)sc2snc(SCC(=O)c3ccccc3)c12	KCNQ2 inh -6
O=C(NCc1ccc(Cl)cc1)c1ccccc1CCc1ccccc1	none
COc1ccc(/C(N)=N/OC(=O)CC2CCCCC2)cc1OC	none
COc1ccc(CCNC(=O)c2cc(-c3ccncc3)nc3c(Cl)cccc23)cc1OC	none (no result: KCNQ2 enhance)
O=[N+]([O-])c1cccc(-c2ccc(/C=N/Nc3nc(N4CCCCC4)nc(N4CCCCC4)n3)o2)c1	none (no result: KCNQ2 enhance)
Cc1cccc(C(=O)O/N=C2/CC3CCC2(C)C3(C)C)c1 (configuration not stated)	KCNQ2 inh -5.7
CC(C)c1c(C(=O)N/N=C/c2cccc(OCc3ccccc3)c2)nnn1-c1nonc1N	none
Cc1ccc(S(=O)(=O)N2CCC(=O)N(C(COCc3ccc(C(F)(F)F)cc3)C(C)C)CC2)cc1 (configuration not stated)	none (no result: KCNQ2 enhance)
CCN1CCN(CCNC(=O)c2ccc3c(c2)N(Cc2ccc(F)cc2)C(=O)/C(=C/c2ccccc2)S3)CC1	KCNQ2 inh -6.5
c1ccc(Nc2nc(-c3ccccn3)cs2)cc1	none
On1c(-c2ccccc2)nc2ccc(Cl)cc21	none (no result: KCNQ2 enhance)
c1ccc(COc2cccc(CNCc3ccccn3)c2)cc1	none (no result: KCNQ2 enhance)
O=C(COc1ccc(Br)cc1Br)NC1CCCC1	none
O=C(Nc1nccs1)C1CCCCN1S(=O)(=O)c1ccccc1 (configuration not stated)	none (no result: KCNQ2 enhance)
C=CCn1c2ccccc2c2nnc(SCC(=O)OCN3C(=O)c4ccccc4C3=O)nc21	none
CCOC(=O)C(C(=O)OCC)C(Nc1ccccc1)c1ccccc1 (configuration not stated)	none
CN(C)c1ccc(/C=N/N2C(=S)SC(C)(C)C2N(O)C(=O)Nc2ccc([N+](=O)[O-])cc2)cc1 (configuration not stated)	KCNQ2 inh -6.81
O=C1/C(=C/c2cccc3ccccc23)CCCc2ccccc21	KCNQ2 inh -6.6
COc1ccc(CCNC(=O)Cc2ccc([N+](=O)[O-])cc2)cc1OC	none (no result: KCNQ2 enhance)
CCCCC(=O)Nc1ccc(NCc2ccc(C)s2)cc1	KCNQ2 enhance 30
CCN1CCc2c(sc(NC(=S)NC(=O)c3ccco3)c2C(N)=O)C1	none (no result: KCNQ2 enhance)
O=C(CSc1nnc(CCc2ccccc2)n1-c1ccc(Cl)cc1)NCc1ccccc1	KCNQ2 inh -7.4
O=C1N=c2ccc(Br)cc2=C1c1sc(=O)[nH]c1O	none (no result: KCNQ2 enhance)
O=C(c1ccc(OCCN2CCCCC2)cc1)c1c(-c2ccc(O)cc2)sc2cc(O)ccc12	KCNQ2 inh -5.98
COc1ccc(OCC(=O)Nc2ccc3nc(C)sc3c2)cc1	KCNQ2 inh -9.6
CC1CCN(CCCNC(=O)c2ccc3c(=O)n(Cc4ccc(Cl)cc4)c(=S)[nH]c3c2)CC1	KCNQ2 inh -5.9
CCc1ccc(/C=C/C(=O)C2C(=O)c3ccccc3C2=O)cc1	none
CSCC(O)Cn1ncc2ccccc2c1=O (configuration not stated)	none (no result: KCNQ2 enhance)
Cc1ccc(NC(=O)c2cc(C)nc3ccccc23)c(C)c1	KCNQ2 inh -5.9
Cc1[nH]n(-c2ccccc2)c(=O)c1Sc1ccc(Cl)cc1	none
CC(CCc1ccccc1)NC(=O)C(Cc1ccccc1)NS(=O)(=O)c1cccs1 (configuration not stated)	KCNQ2 inh -5.7
O=C1/C(=C\c2cccc(O)c2O)SC(=S)N1Cc1ccccc1	none
COc1ccc2c(c1)O[C@H](c1ccc3c(c1)OCO3)[C@@H](OC(=O)N[C@H](C)C1CCCCC1)C2=O	none (no result: KCNQ2 enhance)
CCOc1ccc(NC(=O)c2c[nH]n3c(=O)cc(C4CCN(C(=O)OC(C)(C)C)CC4)nc23)cc1	KCNQ2 enhance 8.6
Oc1c(Cl)cc(Cl)cc1C=Nc1ccccc1N1CCCC1	none
Clc1ccc(-c2csc(N3CCC(c4ccccc4)C3)n2)cc1 (configuration not stated)	none (no result: KCNQ2 enhance)
O=C1CC(c2ccccc2)CCc2sccc2N1 (configuration not stated)	none
CCNc1nc(NCC)n2c(SC(C(=O)Nc3cc(C)ccc3C)c3ccccc3)nnc2n1 (configuration not stated)	none (no result: KCNQ2 enhance)
CCCCC(O)(c1ccc(OC)cc1)C(CN1CCOCC1)c1ccccc1 (configuration not stated)	none
O=C(NCc1cccs1)C1CCC(CNS(=O)(=O)c2cccs2)CC1 (configuration not stated)	none (no result: KCNQ2 enhance)
Cn1c(=O)c([N+](=O)[O-])c(-n2ccnc2)c2ccccc21	KCNQ2 inh -6.05
Cc1nn(C(C)C(=O)N2CCN(c3ccccn3)CC2)c(=O)c2cc3occc3n12 (configuration not stated)	none
N#CCCN/N=C(/Cc1nc2ccccc2[nH]1)c1ccc(Cl)cc1	KCNQ2 inh -10
COc1cc(O)c2c(=O)cc(-c3ccccc3)oc2c1	none (no result: KCNQ2 enhance)
COC(=O)c1ccc(NC(=S)NCCc2ccccc2)cc1	none (no result: KCNQ2 enhance)
c1ccc(CCc2nc3ccccc3[nH]2)cc1	none (no result: KCNQ2 enhance)
COc1cc(NS(=O)(=O)c2c(C)oc3c(F)c(F)c(F)c(F)c23)cc(OC)c1OC	KCNQ2 inh -6.7
O=C(NC(=S)Nc1nc2ccccc2s1)c1cccs1	KCNQ2 enhance 6.8
O=C(CN1CCN(c2ccccn2)CC1)Nc1cccc(Cl)c1Cl	KCNQ2 inh -7.2
COc1cc(OC)c(CNC2CCCCCC2)cc1Br	none
O=C(NCc1ccccc1)C(c1ccccc1)N(Cc1ccc2c(c1)OCO2)C(=O)Cc1cccs1 (configuration not stated)	KCNQ2 inh -7.01
COc1ccc(CNC(=O)C(c2ccc(C)o2)N(C(=O)c2csnn2)c2ccc(C(C)C)cc2)cc1 (configuration not stated)	KCNQ2 inh -6.1
C=CCN1C(=S)CC(c2ccccc2)=Nc2ccccc21	KCNQ2 inh -6.7
Cc1ccc(C(=O)NCCCNC(=O)COc2ccccc2Cl)cn1	none (no result: KCNQ2 enhance)
CN(C[C@H](Cc1ccccc1)N(C[C@H](CC1CCCCC1)N(CCc1ccccc1)N=O)N=O)N=O	none (no result: KCNQ2 enhance)
O=C(Cc1cccs1)N1CCN(c2ccc(F)cc2)CC1	none
Cc1[nH]c(C(=O)N/N=C/c2ccc(N(C)C)cc2)c(C)c1C(=O)N/N=C/c1ccc(N(C)C)cc1	none
CCc1ccc(C(=O)NC(CC(C)C)C(=O)O)cc1 (configuration not stated)	none
CCCOc1ccc(CN(CCC#N)C(=S)NC(=O)c2ccccc2)cc1	KCNQ2 enhance 7.1
Cc1ccccc1-c1nc2ccccc2c(=O)n1/N=C/c1ccc([N+](=O)[O-])cc1	none (no result: KCNQ2 enhance)
Cc1ccc(-c2csc3ncn(/N=C/N(C)C)c(=O)c23)o1	none
OCC1(Cc2ccc(Cl)cc2)CCN(Cc2ccc3nsnc3c2)CC1	none (no result: KCNQ2 enhance)
C=CCn1c(COc2ccc(Cl)cc2)nnc1SCc1ccc(C#N)cc1	none (no result: KCNQ2 enhance)
CCCCCCSc1ccc([C@H]2N[C@@](Cc3ccccc3)(C(=O)OC)[C@H]3C(=O)N(CC)C(=O)[C@@H]23)cc1	none (no result: KCNQ2 enhance)
Cn1c(CSc2ncccn2)nnc1SCC(=O)N1CCCC1	KCNQ2 inh -6.3

Bioassay records: PubChem BioAssay, Johns Hopkins Ion Channel Center
